From PubChem BioAssay (NCATS)
Inconclusive results are not listed. Activity calls are given as the source filed them. The call rests on the fitted dose curve; in most records, active means well fitted curve in the direction sought with a large enough effect; inconclusive means small, poorly fitted or top-dose-only effect, or another doubt; inactive means no such curve, though single readings can be large; an effect the other way counts as inactive or inconclusive.

Experiments:
[1] = qHTS of pediatric cancer cell lines to identify multiple opportunities for drug repurposing: Primary screen for LAN-5 cells (AID 1347100); conditions: LAN-5 neuroblastoma viability, CellTiter-Glo luminescence, 48 h; series mostly up to 46 µM
Summary of the method: (§1)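 Viability after 48 h compound treatment at 37C, 500-1,000 cells/well, read as ATP luminescence with CellTiter-Glo. Primary screens used 11-point (MIPE, 0.78 nM-46 µM) or 8-point (NPC, 0.59 nM-46 µM) final concentrations; follow-up screens used 11-point dilutions.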

[2] = qHTS of pediatric cancer cell lines to identify multiple opportunities for drug repurposing: Primary screen for BT-12 cells (AID 1347101); conditions: BT-12 viability, CellTiter-Glo luminescence, 48 h; series mostly up to 57.3 µM; further: nearly all actives have a fitted effect of over 25% in size
Summary of the method: (§2)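 Cells (500-1,000/well) rested 5 h, then received compounds for 48 h; metabolically active cells were measured by CellTiter-Glo luminescence. Final concentrations spanned up to 46 µM (MIPE, 11-point) or 0.59 nM-46 µM (NPC, 8-point) in primary screens, 11-point in follow-ups.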

[3] = qHTS of pediatric cancer cell lines to identify multiple opportunities for drug repurposing: Primary screen for Rh18 cells (AID 1347102); conditions: Rh18 rhabdomyosarcoma viability, CellTiter-Glo luminescence, 48 h; series mostly up to 46 µM; further: nearly all actives have a fitted effect of over 65% in size
Summary of the method: as §1

[4] = qHTS of pediatric cancer cell lines to identify multiple opportunities for drug repurposing: Primary screen for OHS-50 cells (AID 1347103); conditions: OHS-50 osteosarcoma viability, CellTiter-Glo luminescence, 48 h; series mostly up to 57.3 µM; further: nearly all actives have a fitted effect of over 40% in size
Summary of the method: as §2

[5] = qHTS of pediatric cancer cell lines to identify multiple opportunities for drug repurposing: Primary screen for RD cells (AID 1347104); conditions: RD rhabdomyosarcoma viability, CellTiter-Glo luminescence, 48 h; series mostly up to 46 µM; further: nearly all actives have a fitted effect of over 55% in size
Summary of the method: (§3)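 500-1,000 cells/well; 5 h pre-incubation 37 °C/5% CO2; compound pinned; 48 h; CellTiter-Glo, 15 min RT; luminescence. MIPE 11-pt from 0.78 nM, NPC 8-pt from 0.59 nM final. Bortezomib 2.3 µM final as positive control.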

[6] = qHTS of pediatric cancer cell lines to identify multiple opportunities for drug repurposing: Primary screen for MG 63 (6-TG R) cells (AID 1347105); conditions: MG 63 (6-TG R) viability, CellTiter-Glo, 48 h; series mostly up to 46 µM; further: nearly all actives have a fitted effect of over 50% in size
Summary of the method: as §3

[7] = qHTS of pediatric cancer cell lines to identify multiple opportunities for drug repurposing: Primary screen for control Hh wild type fibroblast cells (AID 1347106); conditions: Hh wild-type fibroblast viability, CellTiter-Glo luminescence, 48 h; series mostly up to 46 µM;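 further: a drop in luminescence marks cytotoxicity and a rise apparent proliferation; nearly all actives have a fitted effect of over 55% in size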
Summary of the method: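 Cells (500-1,000/well) in growth media were settled 5 h at 37 degrees C, then given compounds for 48 h. Viability was read as CellTiter-Glo luminescence. Primary runs used MIPE at 11 points (0.78 nM-46 µM) and NPC at 8 points (0.59 nM-46 µM); follow-ups used 11 points.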

[8] = qHTS of pediatric cancer cell lines to identify multiple opportunities for drug repurposing: Primary screen for Rh30 cells (AID 1347107); conditions: Rh30 rhabdomyosarcoma viability, CellTiter-Glo luminescence, 48 h; series mostly up to 46 µM; further: nearly all actives have a fitted effect of over 75% in size
Summary of the method: as §1

[9] = qHTS of pediatric cancer cell lines to identify multiple opportunities for drug repurposing: Primary screen for Rh41 cells (AID 1347108); conditions: Rh41 rhabdomyosarcoma viability, CellTiter-Glo luminescence, 48 h; series mostly up to 46 µM;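 further: luminescence drop marks cytotoxic hits; nearly all actives have a fitted effect of over 70% in size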
Summary of the method: as §3

Measured: Potency

NC(=O)CN1CCCC1=O
not listed: [9]
inactive: all other assays above

OC(O)C(Cl)(Cl)Cl
inactive: all assays above

c1cc2c(c(N3CCNCC3)c1)OCCO2
not listed: [9]
inactive: all other assays above

CC(C)(O)C(Cl)(Cl)Cl
inactive: all assays above

CCNc1nc(Cl)nc(NCC)n1
not listed: [9]
inactive: all other assays above

CCCC(C)C1(CC)C(=O)N=C(S)NC1=O (configuration not stated)
not listed: [9]
inactive: all other assays above

CCOC(=O)NC(C)(C)Cc1ccc(Cl)cc1
not listed: [9]
inactive: all other assays above

CN(C)C(=O)Oc1cc(OC(=O)N(C)C)cc(C(O)CNC(C)(C)C)c1 (configuration not stated)
inactive: all assays above

ClCc1cccc(Cl)c1
inactive: all assays above

C[C@]12CC[C@H]3[C@@H](CC=C4C[C@@H](O)CC[C@@]43C)[C@@H]1CC[C@@H]2O
not listed: [9]
inactive: all other assays above

Sc1ccccc1Cl
not listed: [9]
inactive: all other assays above

CCOC(=O)C1(c2ccccc2)CCN(CCc2ccc(N)cc2)CC1
inactive: all assays above

C=CCN1CC[C@]23CCCC[C@H]2[C@H]1Cc1ccc(O)cc13
inactive: all assays above

CCOC(=O)c1cncn1C(C)c1ccccc1 (configuration not stated)
not listed: [9]
inactive: all other assays above

CC(C)[N+](C)(CCC(C(N)=O)(c1ccccc1)c1ccccc1)C(C)C
not listed: [9]
inactive: all other assays above

O=C(CCCCl)c1ccc(F)cc1
inactive: all assays above

Cc1nnc2n1-c1sc(CCC(=O)N3CCOCC3)cc1C(c1ccccc1Cl)=NC2
not listed: [9]
inactive: all other assays above

CCN(CC)C(C)C(=O)c1ccccc1 (configuration not stated)
not listed: [9]
inactive: all other assays above

CCN(Cc1ccc(Cl)nc1)/C(=C/[N+](=O)[O-])NC
inactive: all assays above

C[C@]12CC[C@H]3[C@@H](CCC4=CC(=O)CC[C@@]43C)[C@@H]1CC[C@@H]2C(=O)O
not listed: [9]
inactive: all other assays above

O=C(O)c1nn(Cc2ccc(Cl)cc2Cl)c2ccccc12
inactive: all assays above

O=C(N[C@H]1N=C(c2ccccc2F)c2cccc3c2N(CC3)C1=O)c1cc2ccccc2[nH]1
not listed: [9]
inactive: all other assays above

c1ccc2nc(N3CCNCC3)ccc2c1
inactive: all assays above

CCOP(=S)(OCC)O/N=C(\C#N)c1ccccc1
not listed: [9]
inactive: all other assays above

CCOC(=O)c1ncn2c1CN(C)C(=O)c1c(I)cccc1-2
not listed: [9]
inactive: all other assays above

C1CN2CCC1CC2
not listed: [9]
inactive: all other assays above

C[N+]1(C)[C@@H]2CC[C@H]1CC(OC(=O)C(CO)c1ccccc1)C2 (some centres not stated)
inactive: all assays above
